Screens from PubChem.
KCNQ2 pot: potentiators of rat KCNQ2 potassium channel; CHO-K1 KCNQ2, FluxOR thallium flux fluorescence; stronger effect = higher value; B-score at 10 µM; 310,000 tested, 0.54% active; AID 2239, 2010;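 active means fluorescence ratio B-score at least 3 SD of library B-scores, with initial fluorescence B-score within 3 of them, cut at about 5.3 in these data; same plate scores as AID 2156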;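 further: B-score of peak minus minimum over baseline fluorescence ratio after K+ and Tl+ stimulus; positive B-score means potentiation of KCNQ2 with more thallium influx and brighter signal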
Target sequence (O88943 whole entry, looked up): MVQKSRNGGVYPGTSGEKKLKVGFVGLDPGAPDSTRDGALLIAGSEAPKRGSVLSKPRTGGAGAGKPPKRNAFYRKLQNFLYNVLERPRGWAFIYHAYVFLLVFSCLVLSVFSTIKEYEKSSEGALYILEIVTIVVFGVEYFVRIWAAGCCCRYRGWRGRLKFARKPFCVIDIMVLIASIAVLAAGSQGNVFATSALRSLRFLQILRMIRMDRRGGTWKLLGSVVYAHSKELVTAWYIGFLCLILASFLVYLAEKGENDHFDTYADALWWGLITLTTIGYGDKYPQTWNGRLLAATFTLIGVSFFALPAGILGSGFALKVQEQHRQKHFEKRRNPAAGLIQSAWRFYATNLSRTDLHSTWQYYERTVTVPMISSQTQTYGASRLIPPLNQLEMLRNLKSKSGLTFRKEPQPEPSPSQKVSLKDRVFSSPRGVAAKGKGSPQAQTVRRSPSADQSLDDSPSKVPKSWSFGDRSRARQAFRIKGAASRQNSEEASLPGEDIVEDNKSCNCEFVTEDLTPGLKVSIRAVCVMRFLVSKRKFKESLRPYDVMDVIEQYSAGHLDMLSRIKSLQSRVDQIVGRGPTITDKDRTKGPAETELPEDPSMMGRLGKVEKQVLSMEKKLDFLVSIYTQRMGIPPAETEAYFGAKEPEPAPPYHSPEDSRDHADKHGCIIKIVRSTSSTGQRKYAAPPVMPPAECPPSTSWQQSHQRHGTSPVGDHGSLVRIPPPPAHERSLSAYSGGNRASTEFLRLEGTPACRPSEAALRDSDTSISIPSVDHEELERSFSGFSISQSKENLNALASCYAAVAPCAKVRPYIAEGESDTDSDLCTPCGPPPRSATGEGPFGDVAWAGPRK
KCNQ2 block: rat KCNQ2 potassium channel inhibitors, primary screen, cell-based, CHO-K1, FluxOR thallium flux, B-score; 310,000 tested, 1.1% active; Potassium voltage-gated channel subfamily KQT member 2 (Rattus norvegicus), O88943; 20 min; stronger effect = lower value; B-score at 10 µM; AID 2156, 2009;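 active means fluorescence ratio B-score at most minus 3 library SDs, with starting brightness B-score within 2 library SDs, cut at about -5.5 in these data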
* = called active by the depositor; i = inactive; x = no result shown. Most compounds without a hit are left out; they make up all but 1.6% or so of the library.

SMILES	KCNQ2 pot	KCNQ2 block
CN(C(=O)COC(=O)CCc1c[nH]c2ccccc12)C(c1ccccc1)c1ccccc1	-5.9	-5.9*
CC1Cc2ccccc2N1C(=S)NC(=O)c1cccc(Br)c1 (configuration not stated)	28*	i
COCCC(=O)N1CCC(Oc2ccc(C(=O)NCCc3ccccn3)cc2)CC1	x	i
O=C(COC(=O)c1ccc(Cl)nc1)Nc1cccnc1Cl	x	i
O=C(c1ccccc1)N(Cc1ccccc1)Cc1ccccc1	-6.3	-6.3*
Cc1cc(OC(=O)c2cccc(F)c2)c([N+](=O)[O-])c(=O)[nH]1	x	i
O=C(c1ccc([N+](=O)[O-])cc1)N1CCN(C(=O)C2CCCCC2)CC1	x	i
Cc1ccc(/C=N\NC(=O)Cc2noc3ccccc23)cc1	0.08	i
COc1ccc(C(=O)Cn2c(=N)n(C)c3ccccc32)cc1	x	i
COc1ccc(N(C)C(=O)C2CCCN2S(=O)(=O)c2cccc3nsnc23)c(OC)c1 (configuration not stated)	x	i
CCN(CC)c1ccc(C(=O)OCC(=O)Nc2ccccc2-c2ccccc2)cc1	-6.5	-6.5*
Cc1ccc(S(=O)(=O)c2c(C)nn(C(C)(C)C)c2OC(=O)C2CCCC2)cc1	x	i
CCC1CCCCN1C(=O)CCNS(=O)(=O)c1ccc2c(c1)oc(=O)n2C (configuration not stated)	0.69	i
O=C(/C=C/c1ccc([N+](=O)[O-])cc1)NCc1ccco1	0.51	i
O=C(Oc1c(CN2CCOCC2)cc(Cl)c2cccnc12)c1cccs1	x	i
CC12CCC(C(=O)Nc3ccc(Cl)cc3)([C@H](Br)C1=O)C2(C)C (some centres not stated)	x	i
OC(CNCc1ccccc1F)(c1ccc(F)cc1)c1ccc(F)cc1	x	i
O=C(O)CSCC(=O)NCc1cccc(C(F)(F)F)c1	0.01	i
CCCCC1=NN(C(=O)c2cccnc2)C(O)(C(F)(F)F)C1 (configuration not stated)	x	i
O=C(O)c1c2c(nc3ccccc13)/C(=C/c1ccccc1[N+](=O)[O-])CCC2	x	i
COc1ccc(CCN2CC(C(=O)N(C)Cc3c(C)n[nH]c3C)CCC2=O)cc1 (configuration not stated)	x	i
C=CCn1c(SCc2cc(=O)n3ccsc3n2)nc2sc(C)c(C)c2c1=O	-9	-9*
Clc1ccccc1Cn1c(/C=C/c2ccco2)nc2ccccc21	-7	-7*
COCCN(C(=O)COC(=O)CCc1c[nH]c2ccccc12)c1c(N)n(Cc2ccccc2)c(=O)[nH]c1=O	x	i
COc1ccc(-c2nn(-c3ccccc3)cc2C(=O)NC(=S)NNC(=O)c2ccncc2)cc1	x	i
SMILES	KCNQ2 pot	KCNQ2 block
N/C(=N\OC(=O)c1cc(-c2ccccc2)nc2ccccc12)c1cccnc1	x	i
O=C(NC1CCCCC1)C1CC(=O)N(CCc2ccc(F)cc2)C1 (configuration not stated)	x	i
O=C1CN(S(=O)(=O)c2ccc(Br)cc2)c2ccccc2N1	x	i
CCn1c(=O)c(CCC(=O)N2CCN(c3ccccn3)CC2)c(C)c2c(C)nn(-c3ccccc3)c21	0.67	i
COc1ccc(OC)c(C2CC(c3c(-c4ccccc4)c4cc(Cl)ccc4[nH]c3=O)=NN2S(C)(=O)=O)c1 (configuration not stated)	-7	-7*
CNC(=O)/C(C#N)=C/c1cccc(Oc2ccccc2)c1	-5.9	-5.9*
Cc1cccn2c(/C=N/OCc3cccc(F)c3)c(-c3ccc(Cl)cc3)nc12	x	i
COc1ccccc1NC(=O)COc1ccccc1C(=O)c1cnn(-c2ccccc2)c1	-6	-6*
CCN1CCN(C(=O)CSCc2nc(-c3ccc(OC)c(OC)c3)oc2C)CC1	x	i
NS(=O)(=O)c1ccc(NC(=O)C(Sc2ccccc2)c2ccccc2)cc1 (configuration not stated)	0.58	i
CN(C)c1ccc(C2(c3ccc(N(C)C)cc3)OC(=O)c3cc(N)ccc32)cc1	x	i
O=C(COC(=O)Cc1c[nH]c2ccccc12)Nc1ccccc1	x	i
CCOC(=O)c1c(-c2cccs2)csc1NC(=O)c1ccncc1	0.91	i
CC(C)Cn1cc(C(=O)N2CCC(C)CC2)c2c3ccccc3n(C)c2c1=O	-7	-7*
Cc1ccccc1Oc1cccc(C(=O)/C(C#N)=C/N(C)C)c1	0.88	i
Cc1ccccc1NC(=S)N(Cc1cccnc1)Cc1ccccc1Cl	x	i
CC1C/C(=C\c2ccccc2[N+](=O)[O-])c2nc3ccccc3c(C(=O)O)c2C1 (configuration not stated)	-5.8	-5.8*
c1ccc(-c2cc3c(N4CCN(c5ccccc5)CC4)ncnc3s2)cc1	-7.7	-7.7*
CC(=O)c1ccc(CC2SC(N)=NC2=O)cc1 (configuration not stated)	x	i
Cc1cccc(COCC(Cc2ccccc2)N2CCN(C(=O)c3ccc(Cl)c(Cl)c3)CCC2=O)c1 (configuration not stated)	x	i
c1ccc2c(Nc3nc4c(s3)CCCC4)cccc2c1	-7.4	-7.4*
CCCCSCCCNC(=O)Nc1ccc(CC)cc1	5.6*	i
COC(=O)c1c(NC(=O)CCc2ccc(C)o2)sc(C)c1C	-5.9	-5.9*
Cc1ccc(NC(=S)N(Cc2ccco2)C(C)c2cccs2)c(Cl)c1 (configuration not stated)	-6.2	-6.2*
COc1cc(NC(=O)c2ccnnc2)cc(C(=O)Nc2cccc(C(F)(F)F)c2)c1	-5.8	-5.8*
SMILES	KCNQ2 pot	KCNQ2 block
O=C(N/N=C/c1cccc(OC(=O)c2cccc(Br)c2)c1)c1ccncc1	0.34	i
Cc1cc(C)c(NC(=S)N2CCN(c3ccc([N+](=O)[O-])cn3)CC2)cc1C	x	i
Cc1onc(-c2c(Cl)cccc2Cl)c1CO/N=C(\C#N)c1c(Cl)cccc1Cl	-5.5	-5.5*
COCc1cc(=O)n2[nH]c(-c3cccs3)cc2n1	1.4	i
CCOc1ccccc1N(C)C(=O)c1sc2ncn(CC(=O)N3CCCCC3C)c(=O)c2c1C (configuration not stated)	x	i
COCCn1c(SCC(=O)Nc2ncc(C)s2)nc2sc3c(c2c1=O)CCC3	0.28	i
O=C(NC(=S)Nc1nc2ccccc2s1)c1ccco1	8.1*	i
O=C(CSc1nnc(Cc2ccccc2)n1Cc1ccco1)NC12CC3CC(CC(C3)C1)C2	-7.7	-7.7*
CC(C)c1ccc(C2CC(=O)c3cnc(N4CCc5ccccc5C4)nc3C2)cc1 (configuration not stated)	x	i
O=C1NCCCC1C(=O)N/N=C/c1cccc(Cl)c1 (configuration not stated)	2.6	i
CNc1c(NS(=O)(=O)c2ccc(C3CCCCC3)cc2)c(=O)oc2ccccc12	0.03	i
CN=C1S/C(=C\c2cccc(Cl)c2Cl)C(=O)N1C	x	i
COc1ccc(OC)c(CCNC(=O)Cn2sc3nc(C)cc(C)c3c2=O)c1	-9.3	-9.3*
CCC(C)c1ccc(NC(=S)NC2CCN(Cc3ccccc3)CC2)cc1 (configuration not stated)	x	i
CCc1noc(C)c1C(=O)N(CC)CC(=O)Nc1ccccc1C(F)(F)F	0.74	i
O=[N+]([O-])c1ccc(O)c(CSc2nnnn2-c2ccccc2)c1	0.14	i
COc1ccc(OC)c(CCNC(=O)C(C)n2nc(C)c3c(C)n(-c4ccc(C)cc4)nc3c2=O)c1 (configuration not stated)	x	i
O=C(COc1ccccc1Cl)NCC(c1cccs1)N1CCOCC1 (configuration not stated)	x	i
Cc1cc(C)nc(OC(C(=O)O)C(OCc2ccccc2)(c2ccccc2)c2ccccc2)n1 (configuration not stated)	0.82	i
O=C(COc1ccc(Br)cc1Cl)NC(=S)N1CCc2ccccc21	1.3	i
